{"source": "ChEMBL document CHEMBL1201862", "about": "“PubChem BioAssay data set” (2004)", "note": "The campaign covered roughly 400,000 compounds. About 2,100 (0.53%) were called active. Another 14% or so got no clear call; they are omitted. The rule behind the calls is not given here. The entries come from a sample that favours actives as a whole.", "data": [{"biological_target": "Ataxin-2 (Homo sapiens) (UniProt Q99700)", "sequence (Q99700 whole entry)": "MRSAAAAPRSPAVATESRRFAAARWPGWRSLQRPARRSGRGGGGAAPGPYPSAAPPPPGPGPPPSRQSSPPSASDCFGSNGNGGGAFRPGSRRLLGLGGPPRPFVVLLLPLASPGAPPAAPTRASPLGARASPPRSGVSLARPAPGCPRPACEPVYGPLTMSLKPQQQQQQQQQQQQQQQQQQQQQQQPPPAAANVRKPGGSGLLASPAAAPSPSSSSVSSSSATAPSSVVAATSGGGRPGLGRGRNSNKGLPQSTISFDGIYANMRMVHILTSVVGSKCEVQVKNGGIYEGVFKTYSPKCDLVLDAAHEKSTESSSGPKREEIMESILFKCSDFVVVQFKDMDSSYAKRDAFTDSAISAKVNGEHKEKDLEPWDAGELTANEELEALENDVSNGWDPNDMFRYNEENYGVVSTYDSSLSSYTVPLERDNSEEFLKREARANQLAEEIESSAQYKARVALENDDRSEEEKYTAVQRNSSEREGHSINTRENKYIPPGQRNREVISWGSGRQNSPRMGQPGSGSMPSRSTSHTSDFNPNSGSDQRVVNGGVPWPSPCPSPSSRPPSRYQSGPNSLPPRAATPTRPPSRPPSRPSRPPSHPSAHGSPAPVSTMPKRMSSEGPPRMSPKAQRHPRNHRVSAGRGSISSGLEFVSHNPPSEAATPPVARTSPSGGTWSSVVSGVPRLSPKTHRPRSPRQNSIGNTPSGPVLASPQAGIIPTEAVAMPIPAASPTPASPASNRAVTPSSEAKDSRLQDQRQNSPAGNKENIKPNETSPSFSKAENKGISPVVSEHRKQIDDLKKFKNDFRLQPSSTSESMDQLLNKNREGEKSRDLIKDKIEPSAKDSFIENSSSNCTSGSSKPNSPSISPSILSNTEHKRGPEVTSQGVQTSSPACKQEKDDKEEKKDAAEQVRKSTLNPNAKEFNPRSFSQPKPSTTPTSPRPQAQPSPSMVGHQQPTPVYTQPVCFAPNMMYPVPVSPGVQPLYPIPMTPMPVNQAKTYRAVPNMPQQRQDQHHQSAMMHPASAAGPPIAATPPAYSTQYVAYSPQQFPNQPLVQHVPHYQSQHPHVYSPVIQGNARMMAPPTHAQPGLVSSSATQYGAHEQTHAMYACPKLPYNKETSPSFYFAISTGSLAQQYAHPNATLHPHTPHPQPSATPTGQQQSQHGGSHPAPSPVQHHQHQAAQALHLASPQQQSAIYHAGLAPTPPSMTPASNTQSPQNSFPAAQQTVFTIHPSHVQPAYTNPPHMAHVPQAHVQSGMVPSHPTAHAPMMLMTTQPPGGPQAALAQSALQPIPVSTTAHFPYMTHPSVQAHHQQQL", "experiment": "qHTS for Inhibitors of ATXN expression.", "format": "functional", "values": [{"smiles": "COc1ccc(C2C=C(c3ccccc3)Nc3nc(CCCO)nn32)cc1", "note": "(stereo not drawn)", "Potency": "inactive"}, {"smiles": "N=c1c(C(=O)NC2CCCCC2)cc2c(=O)n3ccccc3nc2n1Cc1ccccc1", "Potency": "inactive"}, {"smiles": "COc1ccc(OC)c([N+]2=C3SCCCN3C(O)(c3ccccc3)C2)c1", "note": "(stereo not drawn)", "Potency": "inactive"}, {"smiles": "C/C(=N\\NC(=O)COc1ccc([N+](=O)[O-])cc1)c1ccco1", "Potency": "inactive"}, {"smiles": "CCOc1ccc(NC(=O)/C(=C/Nc2ccccc2)C(C)=O)cc1", "Potency": "inactive"}, {"smiles": "CSc1ccc(C2c3c(-c4ccccc4O)n[nH]c3C(=O)N2Cc2ccncc2)cc1", "note": "(stereo not drawn)", "Potency": "22.4 µM (active)"}, {"smiles": "N#Cc1c(O)nc2c(c1-c1cccnc1)COc1ccccc1-2", "Potency": "inactive"}, {"smiles": "Cc1c(-c2ccc(Cl)cc2)c(=O)oc2c(CN3CCN(CCO)CC3)c(O)ccc12", "Potency": "inactive"}, {"smiles": "COc1ccc2c(c1)C(=NNc1ccc(C(=O)O)cc1)c1cc(OC)ccc1-2", "Potency": "22.4 µM (active)"}, {"smiles": "COc1ccccc1NC(=O)/C=C/C(N)=O", "Potency": "39.8 µM (active)"}, {"smiles": "O=C(NCC(c1ccco1)N1CCCC1)c1cc(S(=O)(=O)N2CCOCC2)ccc1Cl", "note": "(stereo not drawn)", "Potency": "inactive"}, {"smiles": "O=C(c1nc2n(n1)C(c1ccc(Cl)cc1)C=C(c1ccccc1)N2)N1CCOCC1", "note": "(stereo not drawn)", "Potency": "inactive"}, {"smiles": "C(=Cc1cnc2ccccc2n1)c1ccc2c(c1)OCO2", "Potency": "inactive"}, {"smiles": "C=C(C(=O)c1ccccc1)C(C)CC(=O)c1ccccc1", "note": "(stereo not drawn)", "Potency": "15.8 µM (active)"}, {"smiles": "Cc1ccc2c(CN(C)Cc3cccc(Cl)c3)cc(=O)oc2c1C", "Potency": "inactive"}, {"smiles": "COC(=O)C1=CN(Cc2cccs2)C=C(C(=O)OC)C1c1ccc(OC)cc1OC", "Potency": "inactive"}, {"smiles": "Cc1noc(C)c1S(=O)(=O)Nc1ccc(C(C)C)cc1", "Potency": "inactive"}, {"smiles": "OCc1ccc(N=Nc2ccccc2)cc1", "Potency": "inactive"}, {"smiles": "CCN(C(=O)COC(=O)CCS(=O)(=O)c1ccccc1)c1c(N)n(Cc2ccccc2)c(=O)[nH]c1=O", "Potency": "inactive"}, {"smiles": "c1ccc(N2CC3COc4ccccc4C3=N2)cc1", "note": "(stereo not drawn)", "Potency": "inactive"}, {"smiles": "Cc1ccc(NC2=C(Cl)C(=O)c3ccccc3C2=O)cc1", "Potency": "28.2 µM (active)"}, {"smiles": "Cc1cc(C(=O)CN2C(=O)c3cccc(N)c3C2=O)c(C)n1Cc1cccs1", "Potency": "inactive"}, {"smiles": "Cc1ccc(OCC(=O)Nc2ccc(Cl)cc2)c(-n2nc3ccccc3n2)c1", "Potency": "39.8 µM (active)"}, {"smiles": "CC/N=c1\\scc(C)n1/N=C/c1cc(Br)c(O)c(OC)c1", "Potency": "inactive"}, {"smiles": "Cc1cc(NC(=O)CN(C)S(=O)(=O)c2ccc3c(c2)CCCC(=O)N3)ccc1Br", "Potency": "31.6 µM (active)"}, {"smiles": "OCCN1CCN(c2ncnc3c2ncn3[C@H]2CN(Cc3ccc(-c4ccccc4)cc3)C[C@@H](CO)O2)CC1", "Potency": "39.8 µM (active)"}, {"smiles": "COc1ccccc1Nc1nc(Cl)c(C=O)s1", "Potency": "inactive"}, {"smiles": "ClC1(Cl)CC1CSc1nc2ccccc2[nH]1", "note": "(stereo not drawn)", "Potency": "inactive"}, {"smiles": "CCC(C(=O)Nc1cc(OC)cc(OC)c1)n1nc(-c2ccc(C)c(C)c2)ccc1=O", "note": "(stereo not drawn)", "Potency": "25.1 µM (active)"}, {"smiles": "COC(=O)c1cc(NC(=O)CN2CCN(C(C)=O)CC2)cc(C(=O)OC)c1", "Potency": "inactive"}, {"smiles": "COC(=O)C1=CN(CCCN2CCCC2=O)C=C(C(=O)OC)C1c1ccccc1C(F)(F)F", "Potency": "inactive"}, {"smiles": "CCn1c(=N)c(S(=O)(=O)c2ccccc2)cc2c(=O)n3ccccc3nc21", "Potency": "inactive"}, {"smiles": "Cc1cccc2c3nc4ccccc4nc3n(C)c12", "Potency": "inactive"}, {"smiles": "CCCOc1ccc(C2c3c(-c4ccccc4O)n[nH]c3C(=O)N2CCCOCC)cc1OCC", "note": "(stereo not drawn)", "Potency": "22.4 µM (active)"}, {"smiles": "COc1ccccc1NS(=O)(=O)c1cccc(NC(=O)c2[nH]c(C)c(C(C)=O)c2C)c1", "Potency": "inactive"}, {"smiles": "O=C1OCCN1C(=O)[C@H]1[C@H](c2ccc(F)cc2)C(c2ccc(F)cc2)=NN1c1ccccc1", "Potency": "inactive"}, {"smiles": "Cc1cc(C)c2cc(CN(Cc3nnnn3C3CCCCC3)CC3CCCO3)c(O)nc2c1", "note": "(stereo not drawn)", "Potency": "22.4 µM (active)"}, {"smiles": "Clc1cccc(Nc2nc(-c3ccncc3)cs2)c1", "Potency": "inactive"}, {"smiles": "CCCc1cc(O)nc(SCC(=O)Nc2ccc(C)c(S(=O)(=O)N3CCCCC3)c2)n1", "Potency": "inactive"}, {"smiles": "Cc1ccc(NCc2nnc(SCC(=O)O)n2-c2ccc(C)cc2)cc1", "Potency": "inactive"}, {"smiles": "CC(C)(C)c1cc(C(=O)NNc2cccc(Cl)c2)n(Cc2ccccc2)n1", "Potency": "inactive"}, {"smiles": "CC(C)c1ccc(/C=C(/C#N)c2nnc(NC(=O)c3ccccc3)s2)cc1", "Potency": "inactive"}, {"smiles": "Cc1cc(O)nc2c1c(-c1ccccc1)nn2C", "Potency": "inactive"}, {"smiles": "Cc1cc(Br)ccc1-n1nc(C)c(/C=N/c2cccc3nsnc23)c1O", "Potency": "inactive"}, {"smiles": "C=CS(=O)(=O)c1c2cc(OC)ccc2nc2ccc(OC)cc12", "Potency": "inactive"}, {"smiles": "CCCN1CNc2c(c(=O)[nH]c(=S)n2CCc2ccccc2)C1", "Potency": "inactive"}, {"smiles": "O=C(CCl)N(c1ccccc1)c1ccccc1", "Potency": "7.52 µM (active)"}, {"smiles": "Oc1nc(-c2ccccc2)nc2sc(-c3ccccc3)cc12", "Potency": "inactive"}, {"smiles": "O=C(CSc1nnnn1C1CC1)N1CCN(c2ccc(O)cc2)CC1", "Potency": "inactive"}, {"smiles": "COc1ccc(CCNC(=O)COc2ccc(S(=O)(=O)NC3CCCCC3)cc2Cl)cc1", "Potency": "35.5 µM (active)"}, {"smiles": "O=C(Nc1cccc(Cl)c1)Nc1sccc1-c1nc2ccccc2s1", "Potency": "inactive"}, {"smiles": "Cc1cc2[nH]c3c(c[n+](C)c4ccccc34)c2cc1C", "Potency": "31.6 µM (active)"}, {"smiles": "CN(Cc1cccs1)c1nc(-c2cccnc2)nc2ccccc12", "Potency": "inactive"}, {"smiles": "CCN=C(S)N(CCc1c(C)[nH]c2ccc(C)cc12)Cc1cccnc1", "Potency": "inactive"}, {"smiles": "Cc1ccc2[nH]c3c(c2c1)CN(C(=O)CN1CCCCC1)CC3", "Potency": "inactive"}, {"smiles": "CSc1nc(Nc2ccc(F)cc2)cc(-c2ccccc2)n1", "Potency": "22.4 µM (active)"}, {"smiles": "COc1ccc(CNc2cccc3[nH]c(C(F)(F)F)nc23)cc1OC", "Potency": "inactive"}, {"smiles": "O=C(Nc1nc2n(n1)C(c1ccc(F)cc1)C=C(c1ccccc1)N2)c1ccc(Cl)cc1", "note": "(stereo not drawn)", "Potency": "inactive"}, {"smiles": "CN(Cc1ccc(OC(F)F)cc1)C(=O)C1CCN(S(=O)(=O)c2ccc3c(c2)OCCO3)CC1", "Potency": "inactive"}, {"smiles": "Cc1ccc(C(=O)Nc2c(C)cc(-c3ccccc3)oc2=O)cc1", "Potency": "inactive"}, {"smiles": "COC(=O)CSc1nc(N)c2c3c(sc2n1)C(c1ccccc1)SC(c1ccccc1)C3", "note": "(stereo not drawn)", "Potency": "35.5 µM (active)"}, {"smiles": "C=CCn1c(N)c(C(=O)OC(C)(C)C)c2nc3ccccc3nc21", "Potency": "inactive"}, {"smiles": "Clc1ccc(C2=Nn3c(nnc3-c3cc(-c4ccccc4)[nH]n3)SC2)cc1", "Potency": "35.5 µM (active)"}, {"smiles": "O=C(NCc1cccc(C(F)(F)F)c1)c1cccc2c1C(=O)c1ccc(N3CCC(Cc4ccccc4)CC3)cc1S2(=O)=O", "Potency": "inactive"}, {"smiles": "Brc1cc(-c2ccccc2)nc(-c2ccccc2)n1", "Potency": "39.8 µM (active)"}, {"smiles": "OC(CNCCc1ccc(C(F)(F)F)cc1)COc1ccc2ccccc2c1", "note": "(stereo not drawn)", "Potency": "25.1 µM (active)"}, {"smiles": "COC(=O)C1=C(C)NC(=O)NC1c1ccc(N2CCC(c3ccccc3)=N2)cc1", "note": "(stereo not drawn)", "Potency": "inactive"}, {"smiles": "Cc1ccc(-c2ccc(S(=O)(=O)Nc3cccnc3)cc2)cc1", "Potency": "inactive"}, {"smiles": "COCCCn1c(C(=O)N2CCOCC2)cc2c(=O)n3ccccc3nc21", "Potency": "inactive"}, {"smiles": "Cc1cccc(N2CCN(C(=O)Cn3ncc4c3-c3cc(C)ccc3OC4)CC2C)c1", "note": "(stereo not drawn)", "Potency": "39.8 µM (active)"}, {"smiles": "C=C1C(=O)O[C@@H]2C[C@@H](C)[C@@H]3C=CC(=O)[C@@]3(C)[C@@H](OC(C)=O)[C@H]12", "Potency": "8.91 µM (active)"}, {"smiles": "CCCCCCn1c(=O)n2n(c1=O)[C@@H]1CN(S(=O)(=O)c3ccc(C)cc3)C[C@]1(O)[C@@H](OC(=O)NCc1ccccc1)C2", "Potency": "28.2 µM (active)"}, {"smiles": "COc1ccccc1NC(=O)c1sc2nc(-c3ccco3)ccc2c1N", "Potency": "inactive"}, {"smiles": "O=C(/C=C/c1ccc(Cl)c([N+](=O)[O-])c1)c1ccc(O)cc1", "Potency": "28.2 µM (active)"}, {"smiles": "CCN1C(=O)CC(c2ccccc2)N(C2CCCC2)c2nc(Nc3ccc(C(=O)NC4CCN(C)CC4)cc3OC)ncc21", "note": "(stereo not drawn)", "Potency": "25.1 µM (active)"}, {"smiles": "Cc1ccc(Cn2c(C(=O)O)c(CNCc3ccc(C)o3)c3ccc(C)cc32)cc1", "Potency": "35.5 µM (active)"}, {"smiles": "CCOC(=O)COc1ccc2c(C#N)c3ccccn3c2c1", "Potency": "inactive"}, {"smiles": "COc1ccc(Cl)cc1-c1n[nH]c(SCC(=O)NC2CC2)n1", "Potency": "inactive"}, {"smiles": "O=c1c2cc(F)ccc2sn1-c1ccc(F)cc1", "Potency": "35.5 µM (active)"}, {"smiles": "CN1CCc2c(sc3c2C(=O)NC(c2ccccc2)N3)C1", "note": "(stereo not drawn)", "Potency": "inactive"}, {"smiles": "COc1ccc(C)cc1NC(=O)c1cc(-c2ccccc2)nc2c1cnn2C(C)C", "Potency": "inactive"}, {"smiles": "Cc1ccc(NCC(=O)N/N=C/c2cccc(Br)c2)cc1", "Potency": "inactive"}, {"smiles": "Cc1cccc(-n2c(=O)c(C#N)cc3c(=O)n4ccccc4nc32)c1", "Potency": "inactive"}, {"smiles": "COc1ccc(-c2c(C)n[nH]c2-c2ccc(OC)c(C)c2O)cc1", "Potency": "39.8 µM (active)"}, {"smiles": "COc1ccc2cc(/C=N/NC(=O)CN(c3ccccc3C)S(=O)(=O)c3ccccc3)c(Cl)nc2c1", "Potency": "inactive"}, {"smiles": "CCCCC[C@@H](/C=C/C1C(=O)C=C[C@H]1C/C=C\\CCCC(=O)OC)OC(C)=O", "note": "(stereo partly drawn)", "Potency": "35.5 µM (active)"}, {"smiles": "CC(=O)Nc1cc(-c2ccc(N3CCN(C)CC3)cc2)cn2c(-c3ccc(F)c(Cl)c3)cnc12", "Potency": "35.5 µM (active)"}, {"smiles": "OC[C@@H]1[C@@H](c2ccc(F)cc2)C(c2ccccc2)=NN1c1ccccc1", "Potency": "inactive"}, {"smiles": "O=C(Cn1c(=O)c(=O)n(Cc2ccccc2)c2ccc(Cl)cc21)NCC1CCCO1", "note": "(stereo not drawn)", "Potency": "inactive"}, {"smiles": "CC1C(C#N)=C(SCC(N)=O)N=C2CC(C)(C)CC(O)=C21", "note": "(stereo not drawn)", "Potency": "inactive"}, {"smiles": "CCCC[n+]1c2ccccc2cc2ccccc21", "Potency": "inactive"}, {"smiles": "CCN(C(=O)COC(=O)c1cc(-c2ccc(C)o2)nc2ccccc12)C1CCS(=O)(=O)C1", "note": "(stereo not drawn)", "Potency": "inactive"}, {"smiles": "O=C(CSc1nnc(-c2ccccc2F)n1C1CC1)Nc1ccc2[nH]c(O)nc2c1", "Potency": "inactive"}, {"smiles": "O=C(COC(=O)/C=C/C(=O)OCC(=O)NC12CC3CC(CC(C3)C1)C2)NC12CC3CC(CC(C3)C1)C2", "Potency": "31.6 µM (active)"}, {"smiles": "O=C(/C=C/c1cn(CC(O)CN2CCCCCC2)c2ccccc12)c1cccs1", "note": "(stereo not drawn)", "Potency": "inactive"}, {"smiles": "O=C(NC1CCCc2ccccc21)c1ccccc1Cl", "note": "(stereo not drawn)", "Potency": "inactive"}, {"smiles": "CC(=O)Nc1sc(C)c(C)c1C(=O)OCC(=O)NCc1ccc(Cl)cc1", "Potency": "inactive"}, {"smiles": "CCc1cc(CNC(=O)CC2C(=O)NCCN2Cc2ccc(-c3ccccc3)cc2)on1", "note": "(stereo not drawn)", "Potency": "35.5 µM (active)"}, {"smiles": "CN1CCc2c(sc(NC(=O)c3ccc(S(=O)(=O)N4CCCCCC4)cc3)c2C(N)=O)C1", "Potency": "inactive"}, {"smiles": "Cc1cc(S(=O)(=O)NC(C)C)ccc1OCC(=O)NCc1ccccc1", "Potency": "inactive"}, {"smiles": "CCC(CO)Oc1cc(NCc2ccccc2C(F)(F)F)c2ncn(C(C)C)c2c1", "note": "(stereo not drawn)", "Potency": "25.1 µM (active)"}, {"smiles": "CCCn1nc(NC(=O)C(C)(C)C)c2cc3cc(OC)ccc3nc21", "Potency": "inactive"}, {"smiles": "N#C/C(=C(/O)COC(=O)c1ccccc1O)c1nc2ccccc2s1", "Potency": "inactive"}]}]}
